The values that follow come from PubChem BioAssay.
Also: test concentration not given here.

A short description of the first experiment: compound effects on multiple myeloma cell viability – MM1S, calcein-AM fluorescence, 48 h, basal, profiling panel (AID 1165). Conditions: higher = more signal.
In the case of `COC(=O)[C@@]1(Cc2ccc(OC)cc2)[C@H]2c3cc(C(=O)N4CCCC4)n(CCc4c[nH]c5cc(F)ccc45)c3C[C@H]2CN1C(=O)c1ccccc1`, the z-score was -1.08.
Take `Cc1ccc(F)cc1S(=O)(=O)N[C@@H]1CCN(Cc2ccc(-c3ccccc3)cc2)C1`: the z-score was -3.15.
On the same count and under the same terms, next, `COC(=O)[C@@]1(Cc2ccc(OC)cc2)[C@H]2c3cc(C(=O)N(C)C)n(Cc4c(OC)[nH]cc(C)c4=O)c3C[C@H]2CN1C(=O)c1ccccc1`: 0.685.
`[N-]=[N+]=Nc1ccccc1[C@H]1OC(c2ccc(OCCCO)cc2)=N[C@@]1(CCS(=O)(=O)c1ccccc1)C(=O)O`: the z-score was -1.42.
The same measure, in the same setting: next, `COC(=O)c1ccc(C(O)C2C=CC3C(=O)N(C)C(=O)C3N2NC(=O)OC(C)(C)C)o1` (stereo unspecified): -0.978; `CC=CC(O)C1C=CC2C(=O)N(c3ccccc3)C(=O)C2N1Nc1ccc(C(C)C)cc1` (stereo unspecified): -0.0872; `O=C1C[C@@](C(=O)NC2CC2)(c2ccc([N+](=O)[O-])cc2)[C@@H](c2ccc(CO)cc2)N1CC12CC3CC(CC(C3)C1)C2`: -2.07.
Same read-out and setting: under `COc1ccc(C(O)C2C=CC3C(=O)N(C)C(=O)C3N2Nc2ccccc2)cc1OCc1ccccc1` (stereo unspecified) stands -0.23; under `[N-]=[N+]=NCc1ccccc1C[C@@]1(C(=O)N2CCOCC2)N=C(c2ccc(OCCCO)cc2)O[C@@H]1c1ccccc1CN=[N+]=[N-]`, -0.757.
Consider `CN1C(=O)C2C=CC(C(O)c3ccccn3)N(Nc3ccccc3)C2C1=O` (stereo unspecified), for which the z-score was -0.309.
Regarding `COc1ccc(C#Cc2ccc3c(c2)[C@]2(C(=O)N3)[C@H](c3ccc(O)cc3)N3[C@H](c4ccccc4)[C@H](c4ccccc4)OC(=O)[C@H]3[C@@H]2C(=O)N2CCCCCCC2)cc1`, the z-score was -0.0384.
For the compound `O=C1OCCC=C[C@H]2OC34C=CCN(Cc5ccccc5)C(=O)[C@H]3N(CCCCCO)C(=O)[C@@H]4C12` (stereo partly specified), the z-score is 1.81.
As for `COC(=O)C(CC#Cc1ccc2c(c1)[C@]1(C(=O)N2)[C@H](C(=O)NC[C@H](O)c2ccccc2)[C@H]2C(=O)O[C@H](c3ccccc3)[C@H](c3ccccc3)N2[C@@H]1c1ccc(OCCO)cc1)C(=O)OC`, the z-score was -1.17.
As to `COCCOC(=O)N1C(=O)[C@@]2(c3cc(C#CCNC(N)=O)ccc31)[C@H](c1ccc(O)cc1)N1[C@H](c3ccccc3)[C@H](c3ccccc3)OC(=O)[C@H]1[C@@H]2C(=O)NC[C@H](O)c1ccccc1`, the z-score is 0.208.
On to `COC(=O)[C@@]1(Cc2ccccc2)[C@H]2c3cc(C(=O)N4CCCC4)n(Cc4ccc(C)o4)c3C[C@H]2CN1C(=O)c1ccccc1`, for which the z-score is -1.47.
Take `COCC(=C=CC[C@H](O)c1ccc(OCCO)cc1)C[C@H](O)c1cc(Cl)cc(Cl)c1O`: the z-score was -2.31.

The nature of the next experiment: calcein-AM signal in unstimulated myeloma cells – cell-based, calcein-AM fluorescence, 48 h, PK04 Diversity Set, profiling panel (AID 1166).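 Also: cells grown under basal conditions without added stimulus.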 Particulars: RPMI8226 myeloma viability, higher = more signal.
In the case of `C=CCC(OC(C)=O)[C@@H]1[C@@H](N(Cc2ccc(-c3ccccc3)cc2)C(=O)Cc2ccc(OC)cc2)c2cc(OCCCO)ccc2N1C(=O)c1ccc2ccccc2n1` (stereo partly specified), the z-score was -0.295.
Same read-out and setting: under `COc1ccc(C#Cc2ccc3c(c2)[C@]2(C(=O)N3)[C@H](C(=O)NC[C@H](O)c3ccccc3)[C@H]3C(=O)O[C@H](c4ccccc4)[C@H](c4ccccc4)N3[C@@H]2c2ccc(OCCO)cc2)cc1` stands -1.07; under `COCCOC(=O)N1C(=O)[C@@]2(c3cc(C#CC4(O)CCCCCC4)ccc31)[C@H](C(=O)N1CCCCCCC1)[C@H]1C(=O)O[C@H](c3ccccc3)[C@H](c3ccccc3)N1[C@@H]2c1ccccc1OCCO`, -1.87; under `COC(=O)c1ccc(OC)c(/C=C\CC(OC(C)=O)c2ccccc2)c1` (stereo unspecified), -2.39.
In the case of `Cc1ccc([C@H]2C(C(=O)O)=C[C@@H](C)N2S(=O)(=O)c2ccc(C)cc2)cc1`, the z-score was -0.808.
As to `NCCCCCCNC(=O)[C@H]1C[C@H]2C(=O)NCC(=O)N2[C@H]1c1cccc(OCCO)c1`, the z-score was 0.554.
Regarding `COc1ccc(CCN2C(=O)[C@@]3(Cc4ccccc42)c2ccccc2C(=O)N(Cc2ccccc2Cl)[C@H]3c2ccc(CO)cc2)cc1`, the z-score is -0.441.
On the same count and under the same terms, under `C=CC[C@@H](OC(=O)Nc1ccc(OC)cc1)c1ccc(O)c2ccccc12` stands -4.3; under `CC(C)C[C@@H]1NC(=O)[C@@H]2C[C@H](C(=O)NCCCCCC[N+](C)(C)C)[C@H](c3ccc(O)cc3)N2C1=O`, 0.996.
On to `O=C1C=CC(=O)[C@@H]2CC(COc3ccccc3)=C3[C@@H](CCc4ccccc4)OB(O)C[C@@H]3[C@H]12`, for which the z-score was -3.95.
Turning to `CN(C)CCCCNC(=O)[C@H]1C[C@H]2C(=O)N[C@@H](Cc3ccccc3)C(=O)N2[C@H]1c1ccc(O)cc1`, the z-score was 0.287.
As for `CCCC[C@H]1OB(O)C[C@H]2C1=C(C)C[C@H]1C(=O)N(Cc3ccccc3)C(=O)[C@H]12`, the z-score was -0.0458.
In the case of `C=C[C@@H](COC(C)=O)N(Cc1ccc([N+](=O)[O-])cc1)S(=O)(=O)c1ccc(Br)cc1`, the z-score is 0.647.
Consider `COc1ccc([Si](C)(C)[C@@H]2[C@@H](CCn3cc([C@H](O)c4ccccc4)nn3)O[C@]3(C(=O)N(Cc4ccc(N5C(=O)c6cccc7cccc5c67)cc4)c4ccccc43)[C@H]2C)cc1`, for which the z-score was -1.77.
Turning to `CC(C)(C)OC(=O)CC[C@@]1(C(=O)NCCN2CCOCC2)N=C(c2ccc(OCCCO)cc2)O[C@@H]1c1ccccc1`, the z-score is 1.26.
Turning to `O=C1O[C@@H](c2ccccc2)[C@@H](c2ccccc2)N2[C@@H](c3ccccc3OCCO)[C@]3(C(=O)Nc4ccc(C#CC5(O)CCCCCC5)cc43)[C@@H](C(=O)Nc3nc4ccccc4s3)[C@H]12`, the z-score is -4.17.
For the compound `COCCOC(=O)N1C(=O)[C@@]2(c3cc(C#CCNC(N)=O)ccc31)[C@H](c1ccc(OCCO)cc1)N1[C@H](c3ccccc3)[C@H](c3ccccc3)OC(=O)[C@H]1[C@@H]2C(=O)N1CCc2cc(OC)c(OC)cc2C1`, the z-score was -0.172.
In the case of `CCOC(=O)C[C@H]1[C@H](OC(=O)c2ccc(C(=O)c3ccccc3)cc2)[C@@H](NC(=O)C2CCCCC2)c2cc(OCCCO)ccc2N1C(=O)c1ccccc1`, the z-score was -0.681.
For `CC(C)=CCCC(C)=CC(O)C1C=CC2C(=O)N(c3ccccc3)C(=O)C2N1Nc1ccccc1` (stereo unspecified), the z-score was -1.02.
In the case of `COC(=O)[C@@]1(Cc2ccc(OC)cc2)[C@H]2c3cc(C(=O)N4CCCC4)n(CCc4c[nH]c5cc(F)ccc45)c3C[C@H]2CN1C(=O)c1ccccc1`, the z-score was -0.758.
Regarding `Cc1ccc(F)cc1S(=O)(=O)N[C@@H]1CCN(Cc2ccc(-c3ccccc3)cc2)C1`, the z-score is -4.09.
`COC(=O)[C@@]1(Cc2ccc(OC)cc2)[C@H]2c3cc(C(=O)N(C)C)n(Cc4c(OC)[nH]cc(C)c4=O)c3C[C@H]2CN1C(=O)c1ccccc1`: the z-score was 1.13.
In the case of `[N-]=[N+]=Nc1ccccc1[C@H]1OC(c2ccc(OCCCO)cc2)=N[C@@]1(CCS(=O)(=O)c1ccccc1)C(=O)O`, the z-score is 0.682.
Take `COC(=O)c1ccc(C(O)C2C=CC3C(=O)N(C)C(=O)C3N2NC(=O)OC(C)(C)C)o1` (stereo unspecified): the z-score is -0.342.
Still for that read-out and setting: next, `CC=CC(O)C1C=CC2C(=O)N(c3ccccc3)C(=O)C2N1Nc1ccc(C(C)C)cc1` (stereo unspecified): -0.849; `O=C1C[C@@](C(=O)NC2CC2)(c2ccc([N+](=O)[O-])cc2)[C@@H](c2ccc(CO)cc2)N1CC12CC3CC(CC(C3)C1)C2`: -3.09.
The same measure, in the same setting: under `COc1ccc(C(O)C2C=CC3C(=O)N(C)C(=O)C3N2Nc2ccccc2)cc1OCc1ccccc1` (stereo unspecified) stands -0.427; under `[N-]=[N+]=NCc1ccccc1C[C@@]1(C(=O)N2CCOCC2)N=C(c2ccc(OCCCO)cc2)O[C@@H]1c1ccccc1CN=[N+]=[N-]`, -2.91.
With `CN1C(=O)C2C=CC(C(O)c3ccccn3)N(Nc3ccccc3)C2C1=O` (stereo unspecified), the z-score was 0.497.
As for `COc1ccc(C#Cc2ccc3c(c2)[C@]2(C(=O)N3)[C@H](c3ccc(O)cc3)N3[C@H](c4ccccc4)[C@H](c4ccccc4)OC(=O)[C@H]3[C@@H]2C(=O)N2CCCCCCC2)cc1`, the z-score is -0.208.
Consider `O=C1OCCC=C[C@H]2OC34C=CCN(Cc5ccccc5)C(=O)[C@H]3N(CCCCCO)C(=O)[C@@H]4C12` (stereo partly specified), for which the z-score is 0.593.
With `COC(=O)C(CC#Cc1ccc2c(c1)[C@]1(C(=O)N2)[C@H](C(=O)NC[C@H](O)c2ccccc2)[C@H]2C(=O)O[C@H](c3ccccc3)[C@H](c3ccccc3)N2[C@@H]1c1ccc(OCCO)cc1)C(=O)OC`, the z-score is 0.0736.
Regarding `COCCOC(=O)N1C(=O)[C@@]2(c3cc(C#CCNC(N)=O)ccc31)[C@H](c1ccc(O)cc1)N1[C@H](c3ccccc3)[C@H](c3ccccc3)OC(=O)[C@H]1[C@@H]2C(=O)NC[C@H](O)c1ccccc1`, the z-score is -0.197.
On the same count and under the same terms, next, `COC(=O)[C@@]1(Cc2ccccc2)[C@H]2c3cc(C(=O)N4CCCC4)n(Cc4ccc(C)o4)c3C[C@H]2CN1C(=O)c1ccccc1`: -2.33; `COCC(=C=CC[C@H](O)c1ccc(OCCO)cc1)C[C@H](O)c1cc(Cl)cc(Cl)c1O`: -0.638.
